Laboratory results from ChEMBL document CHEMBL1857833, “Screening and optimization of specific chemical series against human African Trypanosomiasis (HAT)”.
Among all 4,400 compounds or so, about 390 (8.9%) showed an effect of 50% or more. This excerpt belongs to a sample that is enriched for strong results.

Tested on: Trypanosoma brucei
Test: DNDI: Inhibition of Human African Trypanosomiasis, SBRI 427, in vitro at 2 ug.mL-1
Assay type: functional

| SMILES | % inhibition |
| --- | --- |
| Cc1ccc(Oc2nc(C)ccc2/C(=N/O)N2CCN(C)CC2)cc1 | 19% |
| CCCCCC(C)NCc1coc(-c2ccccc2OCC)n1 (stereo not given) | 99% |
| Cn1nc(C(C)(C)C)cc1NCc1coc(-c2ccc(C(C)(C)C)cc2)n1 | -5% |
| Cc1ccc(-c2nc(CN3CCN(C/C=C/c4ccccc4)CC3)co2)cc1 | 8% |
| Clc1ccc(-c2nc(CNCCCn3ccnc3)co2)c(Cl)c1 | 86% |
| COc1ccc(-c2nc(CNC(c3ccccc3)c3ccccc3)co2)cc1 | -28% |
| O/N=C(/c1ccc(Oc2ccc(-n3ccnc3)cc2)nc1)N1CC=CC1 | 16% |
| CCC(NCc1coc(-c2cccs2)n1)c1ccccc1 (stereo not given) | -5% |
| O/N=C(\NCc1ccco1)c1cccnc1OCc1ccccc1 | 17% |
| COc1ccc(CN/C(=N\O)c2ccc(Oc3ccc(Cl)cc3)nc2)cc1 | 6% |
| C=CCN1CCN(/C(=N\O)c2ccnc(Oc3ccc(C)c4c3CCC4)c2)CC1 | 22% |
| c1coc(-c2nc(CN3CCCCCC3)co2)c1 | 16% |
| N/C(=N\O)c1ccnc(Oc2cc(Cl)ccc2Cl)c1 | 20% |
| COc1ccc(Oc2ncccc2/C(=N/O)NCCSC)cc1 | 10% |
| CC(C)c1ccc(Oc2ncccc2/C(=N/O)N(C)Cc2ccco2)cc1 | 75% |
| O/N=C(\NCc1ccccc1)c1cccnc1Oc1c(F)cccc1F | 3% |
| O/N=C(\NC1CCc2ccccc21)c1cccnc1Oc1ccc(-n2cncn2)cc1 (stereo not given) | 31% |
| Cc1ccc(CNCc2coc(-c3ccc(C(C)(C)C)cc3)n2)o1 | 0% |
| Cc1cc(C)cc(CN/C(=N\O)c2cccnc2Oc2ccc3ccccc3c2)c1 | 70% |
| Cc1ccc(/C(=N/O)N(C)Cc2ccco2)c(Oc2cccnc2)n1 | 13% |
| CC1CCC(N/C(=N\O)c2cccnc2OCC(C)(C)C)CC1 (stereo not given) | 5% |
| CN1CCCC1CCNCc1coc(-c2ccc(Br)cc2)n1 (stereo not given) | 97% |
| Cc1ccc(/C(=N/O)NC2CC2)c(Oc2ccc(Cl)cc2)n1 | 9% |
| O=C(c1ccco1)N1CCN(Cc2coc(-c3ccc(Cl)cc3Cl)n2)CC1 | 21% |
| COC(=O)C1CCN(/C(=N\O)c2cccnc2OCC(F)(F)F)CC1 | 12% |
| c1coc(-c2nc(CN3CCN(Cc4ccc5c(c4)OCO5)CC3)co2)c1 | -2% |
| CSCCN/C(=N\O)c1ccc(Oc2ccc(Cl)cc2)nc1 | -6% |
| CC(NCc1coc(-c2ccc(Cl)cc2Cl)n1)C(C)(C)C (stereo not given) | 55% |

| SMILES | % inhibition |
| --- | --- |
| COc1ccc(Oc2ncccc2/C(=N/O)n2ccnc2C)cc1 | -2% |
| CCCCCCC(C)NCc1coc(-c2ccccc2Br)n1 (stereo not given) | 28% |
| CC1CCCCN1Cc1coc(-c2ccco2)n1 (stereo not given) | 1% |
| COc1ccc(-c2nc(CN(C)c3ccc(OC)cc3)co2)cc1 | 6% |
| CCOc1ccccc1N(Cc1ccccc1)Cc1coc(-c2cccc(F)c2)n1 | 1% |
| Cc1ccccc1-c1nc(Cn2ncc3c2CCCC3)co1 | -16% |
| Cc1ccc(N2CCN(Cc3coc(-c4ccc(OC(F)(F)F)cc4)n3)CC2)cc1C | 23% |
| CCCCN(CC#N)Cc1coc(-c2ccc(OC)cc2)n1 | 1% |
| CCN(CC)Cc1coc(-c2ccc(C)cc2)n1 | 1% |
| CCN(Cc1coc(-c2cccc3ccccc23)n1)C(C)C | -1% |
| N#CCCN(Cc1ccccc1)Cc1coc(-c2ccc(F)cc2)n1 | -7% |
| O/N=C(\NC1CCC1)c1cccnc1Oc1ccccc1OCc1ccccc1 | 97% |
| COc1ccc(Oc2ncccc2/C(=N/O)NC2CCCC2)cc1 | 99% |
| CCN(/C(=N\O)c1ccnc(Oc2ccc(F)c(Cl)c2)c1)C(C)C | 14% |
| CCOc1ccccc1CN/C(=N\O)c1ccnc(Oc2ccc(F)c(F)c2)c1 | 13% |
| COc1cc(C)ccc1Oc1nc(C)ccc1/C(=N/O)n1nc(C)cc1C | -5% |
| Cc1ccc(/C(=N/O)Nc2ccc(C(C)C)cc2)c(Oc2cccc(F)c2)n1 | 16% |
| Cc1ccc(Oc2ncccc2/C(=N/O)NCc2c(F)cccc2F)cc1 | 98% |
| C[C@@H]1C(NCc2coc(-c3ccccc3Br)n2)C[C@H]2C[C@@H]1C2(C)C (stereo not given in full) | 100% |
| CCC(CC)N/C(=N\O)c1cccnc1Oc1ccccc1OC | 76% |
| CCC(CC)N/C(=N\O)c1ccc(Oc2cc(C)cc(C)c2)nc1 | 94% |
| COc1cccc(Oc2ccc(/C(=N/O)Nc3ccc(C(C)C)cc3)cn2)c1 | -4% |
| C#CCN(C)Cc1coc(-c2ccc(Br)cc2)n1 | 4% |
| COc1cccc(-c2nc(Cn3ccnc3C=O)co2)c1 | 84% |
| COc1ccc(CN/C(=N\O)c2ccc(C)nc2Oc2ccc(C)cc2OC)cc1 | 24% |
| CCOc1ccccc1-c1nc(CN(C)C2CCCCC2)co1 | 13% |
| CN(Cc1coc(-c2ccc(C(F)(F)F)cc2)n1)C1CCN(Cc2ccccc2)C1 (stereo not given) | 0% |
